# Experimental data as given in PubChem BioAssay AID1345083 (National Center for Advancing Translational Sciences (NCATS), 2018).
# The whole screen tested about 94,000 compounds, of which about 6,200 (6.6%) were called active. Another 31% or so got no clear call; they are omitted. For the sample, actives were picked, then their nearest neighbours and some compounds at random. A number with no mark means an inactive call. Calls come from the whole dose curve; as a rule, active = well fitted inhibition curve with a large enough effect; inconclusive = small, poorly fitted or top-dose-only effect; inactive = flat fitted curve, though single readings scatter.
# Test: Cytotoxic Profiling in HEK 293 Cell Line of Diverse Libraries Using Quantitative High-Throughput Screening; note: nearly all actives have a fitted effect of over 60% in size
# Conditions: HEK 293 viability, ATP luminescence (CellTiter-Glo), 48-72 h; series mostly up to 115 µM; activity change, negative = cytotoxicity: at the top concentration
# Procedure, shortened: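 HEK 293 cells at 250 cells/well were exposed to compounds by pintool transfer for 48 or 72 hr at 37 degree Celsius, 5% CO2. Viability was read as ATP-coupled luminescence with CellTiter-Glo after 10 min at room temperature.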
# % is set by controls: 0 for no effect and ±100 for the full control effect; potency is the fitted concentration of half-maximal effect.
Structure (SMILES),Potency,outcome,"activity change, negative = cytotoxicity"
CC(C)Cc1cc(CNc2nc(C(C)(C)C)nc3c2cnn3C)no1,35.5 µM (active),–,–
CC1(c2cccnc2)N(Cc2ccccc2)C(=O)OC12CCN(C(=O)c1cccc(Cl)c1)CC2 (stereo unspecified),–,–,-18%
Cn1ncc2c(C(=O)NCC(F)(F)F)cc(-c3ccc(C(F)(F)F)cc3)nc21,–,inactive,–
CN(C)C[C@@H]1CN(Cc2ccccn2)C[C@H]1NC(=O)c1cc(Cl)ccc1F,44.7 µM (active),–,–
Cc1ccc(S(=O)(=O)N(C)Cc2ccccc2C(F)(F)F)cc1,70.8 µM (active),–,–
CCNC(=O)C1(CCO)CCN(c2ncccn2)C1 (stereo unspecified),–,–,-4.15%
CC(C)N1CCC(OCCCNC(=O)C2Cn3cccc3C(=O)N2)CC1 (stereo unspecified),–,–,2.23%
O=C(Cn1c(=O)oc2ccccc21)NC1CCc2nn(CC3CC3)c(=O)n2CC1 (stereo unspecified),–,–,-3.93%
CC(C)CCN(C1CCOCC1)C1CCN(Cc2cccnc2)CC1,–,–,-1.9%
O=C(c1ccccc1F)N1CCC(c2nn(-c3ccc(F)cc3)c(=O)[nH]2)CC1,–,–,-24.9%
CN(CC1CCOC1)C(=O)c1ccccc1Br (stereo unspecified),–,–,-14.7%
CN1CC2(CCN(C(=O)c3ccncc3)CC2)CC1C(=O)N1CCOCC1 (stereo unspecified),–,–,-3.04%
COCCNC(=O)N1CCc2nn(Cc3ccccc3)c(=O)n2CC1,–,–,-1.17%
COc1ccc(S(=O)(=O)N2CCc3c(C(=O)NCCc4ccccn4)cccc32)cc1,44.7 µM (active),–,–
C[C@H](C(=O)N1Cc2ccccc2CC2(CCN(Cc3ccncc3)CC2)C1)c1ccccc1,50.1 µM (active),–,–
CN1C[C@@H](NC(=O)CC(C)(C)C)C[C@H]1c1nc(Cc2ccccc2)no1,–,–,-26.1% [at 172 µM]
CCCn1cc(C(=O)N2C[C@H](c3ccccc3)[C@@H](N)C2)c(C)n1,–,–,2.2%
O=C([C@@H]1C[C@H](F)CN1C(=O)Nc1ccccc1)N1CCCCC1,–,–,0.832%
COCCOC1CN(C2CCN(C(=O)C3CCOCC3)CC2)C12CCCCC2 (stereo unspecified),–,–,0.932%
O=C(NCc1ccco1)C1CCCN(c2cnn(Cc3ccccc3)c(=O)c2)C1 (stereo unspecified),–,–,-10.3%
Cc1ccc(-c2cccc(CN3CCCC(NC(=O)c4ccc(Cl)cc4)C3)c2)cc1Cl (stereo unspecified),–,inactive,–
COc1ccc(NC(=O)[C@@H]2C[C@@H](c3ccc(F)cc3)N(CCOc3ccccc3)C2)cn1,39.8 µM (active),–,–
COCCC(=O)N1C[C@@H](COC)[C@H](c2nc(C)no2)C1,–,–,-16.4%
Cc1noc(C)c1S(=O)(=O)N1CCCN(c2nc3ncccc3o2)CC1,–,–,0.408%
CNC(=O)c1cc(C)nc2onc(C3CCCN3C(=O)c3ccccc3OC)c12 (stereo unspecified),–,–,0.24%
CCCCCC(=O)N1CC[C@H]2COC(=O)N2c2cc(F)ccc2C1,–,–,-1.72% [at 172 µM]

Structure (SMILES),Potency,outcome,"activity change, negative = cytotoxicity"
Cc1cccc(CN2CCc3ncc(C(=O)NCc4ccccc4)n3CC2)n1,100 µM (active),–,–
COc1ccc(C)cc1NC(=O)Cn1nc2n(c1=O)CCCC2,–,–,1.29%
CCOc1ccc2c(n1)CCN(C(=O)C(C)C)C2,–,–,-20.1%
COc1ccc(CN2CCN3C(=O)N(c4ccccc4)C[C@H]3C2)cn1,–,–,-19.4% [at 172 µM]
CCCS(=O)(=O)N1CCC(Nc2nccnc2OCC)CC1,–,inactive,–
O=C(Nc1ccc(Cl)cc1)C1CCN(C(=O)c2ncn3c2COC(c2ccc(F)cc2)C3)CC1 (stereo unspecified),–,–,-27.3%
CCOc1ccc(C(=O)N2CCCC(c3noc(COC)n3)C2)cc1 (stereo unspecified),–,–,-5.23%
COc1ccc(CN2CCc3ncc(C(=O)NCCOc4ccccc4)n3CC2)cn1,–,–,-25.6% [at 172 µM]
COCCCNc1cc(-c2ccsc2)nc2c(C)noc12,–,–,-25.3% [at 172 µM]
O=[N+]([O-])c1cccc(-c2noc([C@@H]3C[C@@H](O)CN3Cc3cccc(OC(F)(F)F)c3)n2)c1,–,–,-23.7%
NC(=O)c1cccnc1OC1CCNCC1,–,–,5.73%
COc1ccc(-n2nc(C)c([C@@H]3C=C[C@@H](NC(=O)Nc4ccccc4)C3)c2C)cc1,50.1 µM (active),–,–
O=C(Cc1cccc(Cl)c1)N1CCC2(CC1)CN[S+](=O)([O-])c1cccnc1O2,–,inactive,–
CCOc1ccccc1NC(=O)CC[C@H]1NC(=O)c2ccccc2NC1=O,–,–,1.93%
CC(C)CC(=O)N1CCC(Oc2ccccc2-c2nc(C3CCOCC3)no2)C1 (stereo unspecified),–,–,-37.7%
O=C1NCCC[C@@H]1NC(=O)[C@H]1CN(C(=O)CS(=O)(=O)c2ccccc2)CCN1C(=O)C1CCCCC1,–,inactive,–
O=C1Cc2c(-c3ccc(Oc4ccccc4)cc3)n[nH]c2CN1CCc1ccncc1,79.4 µM (active),–,–
CC(=O)N1CCN(C(=O)C[C@@H]2c3nc(NC(=O)c4cccs4)sc3C[C@@H]3[C@](C)(CO)[C@H](O)CC[C@]32C)CC1,–,–,2.61%
COCCn1c(=O)n([C@H]2CCCN(C(=O)c3ccccc3F)C2)c2ncccc21,–,–,-4.8%
O=[S+]([O-])(c1ccccc1)N1CCCC2(CC(c3ccccn3)=NO2)C1 (stereo unspecified),–,–,-4.29%
CNC(=O)N1CCC2(CC1)CC(Cc1cccc(F)c1)CCO2 (stereo unspecified),–,–,-28.8%
O=S(=O)(c1ccccc1)N1CCN(c2ccnc3ccnn23)CC1,–,–,-19.4%
Cc1noc(C)c1[S+](=O)([O-])N1CCn2c(nnc2-c2ccccc2)C1,–,–,-23.3%
COc1ccc(CN2CCC3(CC2)Cc2ccccc2CNC3=O)cn1,–,–,-2.09%
O=C(NCCCc1ccccc1)C1CCCN1c1nccc(Nc2ccccc2F)n1 (stereo unspecified),44.7 µM (active),–,–
